Experimental data published in PubChem BioAssay AID1671202 (University of Kansas High Throughput Screening Laboratory, 2021).
“And” between values parts separate entries of the source, which are not always exact repeats. Equal entries are not always repeated. Hit rate of the full screen: of about 190,000 compounds, about 6,900 (3.6%) were called active. No stated cut-off is given here; in the data, active means inhibition above about 50%; inactive means the rest. Only a selection was taken, and actives are over-represented in it overall.

Biological target: Huntingtin (Homo sapiens) (UniProt P42858)
Assay: mutant huntingtin-calmodulin interaction inhibitors – biochemical, AlphaScreen, primary screen (AID 1671202);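 further: 0% = both proteins with DMSO and 100% = one protein alone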
Settings: AlphaScreen His-mHTT/GST-CaM binding, luminescence; at 15 µM, hits give high values

Chain of Huntingtin (Homo sapiens) (P42858 whole entry, looked up, stated change not applied): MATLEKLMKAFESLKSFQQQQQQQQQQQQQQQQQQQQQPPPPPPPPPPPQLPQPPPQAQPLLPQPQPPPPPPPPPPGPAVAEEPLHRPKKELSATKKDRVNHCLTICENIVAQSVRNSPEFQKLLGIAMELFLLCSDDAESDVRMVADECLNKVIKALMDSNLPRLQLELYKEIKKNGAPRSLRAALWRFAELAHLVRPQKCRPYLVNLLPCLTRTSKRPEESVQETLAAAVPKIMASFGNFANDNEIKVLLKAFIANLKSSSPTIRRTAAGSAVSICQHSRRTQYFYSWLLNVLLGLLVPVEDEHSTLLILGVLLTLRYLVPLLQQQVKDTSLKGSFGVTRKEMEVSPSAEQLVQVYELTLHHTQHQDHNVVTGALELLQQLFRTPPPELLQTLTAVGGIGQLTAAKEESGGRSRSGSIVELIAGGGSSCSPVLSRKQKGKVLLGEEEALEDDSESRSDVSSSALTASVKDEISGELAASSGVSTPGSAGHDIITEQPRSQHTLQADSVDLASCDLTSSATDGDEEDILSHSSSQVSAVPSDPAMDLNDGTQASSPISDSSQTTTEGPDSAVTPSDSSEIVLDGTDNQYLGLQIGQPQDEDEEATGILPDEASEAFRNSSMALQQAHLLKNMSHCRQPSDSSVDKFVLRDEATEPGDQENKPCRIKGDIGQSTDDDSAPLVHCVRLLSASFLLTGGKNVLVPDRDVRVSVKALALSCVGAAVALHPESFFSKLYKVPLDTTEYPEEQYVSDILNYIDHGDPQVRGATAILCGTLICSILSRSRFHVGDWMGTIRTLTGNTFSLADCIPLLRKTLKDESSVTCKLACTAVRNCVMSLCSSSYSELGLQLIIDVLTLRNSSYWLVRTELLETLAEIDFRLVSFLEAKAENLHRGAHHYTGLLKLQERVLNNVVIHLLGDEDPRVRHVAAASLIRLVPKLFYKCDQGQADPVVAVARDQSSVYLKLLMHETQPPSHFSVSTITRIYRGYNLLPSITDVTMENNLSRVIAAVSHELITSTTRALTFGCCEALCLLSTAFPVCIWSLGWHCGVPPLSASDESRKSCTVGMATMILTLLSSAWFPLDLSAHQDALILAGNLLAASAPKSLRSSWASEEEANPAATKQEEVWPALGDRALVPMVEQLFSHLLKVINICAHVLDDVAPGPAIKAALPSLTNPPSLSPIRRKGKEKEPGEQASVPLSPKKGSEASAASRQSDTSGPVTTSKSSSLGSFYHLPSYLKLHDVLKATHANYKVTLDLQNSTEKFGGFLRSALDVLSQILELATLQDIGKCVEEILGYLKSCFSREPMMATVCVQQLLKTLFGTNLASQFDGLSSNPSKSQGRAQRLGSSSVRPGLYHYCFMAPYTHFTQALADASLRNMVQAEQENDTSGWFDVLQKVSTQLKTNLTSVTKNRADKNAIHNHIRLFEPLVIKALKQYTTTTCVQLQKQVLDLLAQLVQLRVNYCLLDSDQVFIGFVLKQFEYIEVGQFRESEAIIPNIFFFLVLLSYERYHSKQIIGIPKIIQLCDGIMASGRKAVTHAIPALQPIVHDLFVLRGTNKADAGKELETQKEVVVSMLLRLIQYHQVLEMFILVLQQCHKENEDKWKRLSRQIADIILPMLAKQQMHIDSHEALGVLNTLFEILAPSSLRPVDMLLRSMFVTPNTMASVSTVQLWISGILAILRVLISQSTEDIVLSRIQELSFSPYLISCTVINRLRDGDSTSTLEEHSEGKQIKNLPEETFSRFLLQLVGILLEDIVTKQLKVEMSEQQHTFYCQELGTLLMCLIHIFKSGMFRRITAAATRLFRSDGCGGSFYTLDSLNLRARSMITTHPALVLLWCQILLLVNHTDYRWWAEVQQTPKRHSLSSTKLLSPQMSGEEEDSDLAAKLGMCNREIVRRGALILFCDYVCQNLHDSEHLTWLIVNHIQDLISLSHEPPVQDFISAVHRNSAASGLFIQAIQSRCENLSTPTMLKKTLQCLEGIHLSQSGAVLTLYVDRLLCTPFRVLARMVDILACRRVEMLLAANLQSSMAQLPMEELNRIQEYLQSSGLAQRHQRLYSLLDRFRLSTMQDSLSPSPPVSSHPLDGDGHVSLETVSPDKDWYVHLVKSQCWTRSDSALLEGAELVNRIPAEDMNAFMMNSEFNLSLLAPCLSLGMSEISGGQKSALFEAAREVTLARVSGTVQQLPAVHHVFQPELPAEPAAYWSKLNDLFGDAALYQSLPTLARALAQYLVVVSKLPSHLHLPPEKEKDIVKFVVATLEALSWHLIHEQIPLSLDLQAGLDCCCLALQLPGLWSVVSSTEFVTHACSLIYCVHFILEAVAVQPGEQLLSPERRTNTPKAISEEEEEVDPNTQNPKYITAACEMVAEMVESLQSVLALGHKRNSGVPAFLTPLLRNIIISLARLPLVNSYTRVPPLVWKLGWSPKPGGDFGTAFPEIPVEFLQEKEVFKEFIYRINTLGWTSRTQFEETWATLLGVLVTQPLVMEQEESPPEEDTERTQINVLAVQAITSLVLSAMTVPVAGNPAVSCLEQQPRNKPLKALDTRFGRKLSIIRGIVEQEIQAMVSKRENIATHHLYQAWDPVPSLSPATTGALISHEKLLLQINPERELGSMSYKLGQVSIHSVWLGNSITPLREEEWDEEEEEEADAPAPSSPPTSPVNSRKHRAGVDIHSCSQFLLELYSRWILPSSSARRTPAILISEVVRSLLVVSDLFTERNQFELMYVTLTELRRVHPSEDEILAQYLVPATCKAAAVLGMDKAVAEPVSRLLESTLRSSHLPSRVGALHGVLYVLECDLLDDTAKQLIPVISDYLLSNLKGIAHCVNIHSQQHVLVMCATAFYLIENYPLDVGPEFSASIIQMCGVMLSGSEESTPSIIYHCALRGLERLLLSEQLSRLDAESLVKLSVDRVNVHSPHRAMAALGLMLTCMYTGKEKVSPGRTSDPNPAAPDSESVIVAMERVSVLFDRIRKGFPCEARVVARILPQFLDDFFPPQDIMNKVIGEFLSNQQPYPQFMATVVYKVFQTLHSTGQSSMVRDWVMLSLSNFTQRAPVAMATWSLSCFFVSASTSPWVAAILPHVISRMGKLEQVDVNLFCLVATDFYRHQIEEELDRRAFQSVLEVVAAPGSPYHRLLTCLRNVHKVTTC

Compound | inhibition
Cc1cccc(N2CCC(C(=O)NCc3ccccc3F)C2=O)c1C (stereo not given) | -0.6% (inactive)
O=C(c1ccc(F)cc1)N1CCCC1c1ccccc1F (stereo not given) | -8.08% (inactive)
COc1cc(C2NC(C(=O)O)CS2)ccc1O (stereo not given) | -7% (inactive)
COc1ccc(C2CC(=O)C(C=Nc3cc(Cl)ccc3O)=C(O)C2)cc1 (stereo not given) | 4% (inactive)
COc1ccccc1-c1nc(C2CCN(C(=O)c3cc4cc(Cl)ccc4[nH]3)CC2)no1 | 80.8% (active)
Oc1ccc2c(c1)OCC1c3cc4c(cc3OC21)OCO4 (stereo not given) | 65.8% (active)
O=C(CSc1nnc(NC(=O)c2ccc(Cl)c(Cl)c2)s1)NCc1ccco1 | -5.3% (inactive)
COc1ccc(C(=O)Nc2cc(-c3ccccn3)no2)cc1 | -10.4% (inactive)
CCC(=O)Nc1ccc(S(=O)(=O)N2CCN(C)c3ccccc32)cc1 | -1.8% (inactive)
Cc1ccc(-c2nnc(C(=O)c3ccccc3)o2)cc1 | 0.5% (inactive)
Cc1ccc(-c2cc3c(N4CCC(C(=O)NCc5cccnc5)CC4)nccn3n2)cc1C | 59.9% (active)
O[C@H]1CN(Cc2cccs2)[C@@H](c2ccc(Cl)cc2)C[C@@H]1n1cc(C2CC2)nn1 | 98.3% (active)
CCOC(=O)c1sc(NC(=O)CN2C(=O)c3ccccc3C2=O)c(SC#N)c1C | 0.3% (inactive)
O=C(CC1COc2ccccc2NC1=O)Nc1ccc(C(F)(F)F)cc1 (stereo not given) | -6.9% (inactive)
Brc1ccc2c(c1)CCCN2 | 10% (inactive)
N#CC1=C(N)Oc2ccc3ncccc3c2C1c1ccccc1F (stereo not given) | 49% (inactive)
CCOc1ccc(CNC(=O)C2CCCN(c3ccc(N4CCOCC4)nn3)C2)cc1 (stereo not given) | -1.05% (inactive)
CN(Cc1ccccc1F)c1cc2c(c3c1ccn3C)C1CCC2O1 (stereo not given) | 75.9% (active)
COc1cccc(/C=C(\C#N)c2nc3ccc(C)cc3[nH]2)c1OC | 6.1% (inactive)
COc1ccc(-c2coc3c(C)c4oc(=O)c5ccccc5c4cc23)cc1F | 2% (inactive)
CC(C)OCCCNC(=O)CN1C(=O)/C(=C/c2cccc(Cl)c2)Sc2ccccc21 | 9% (inactive)
O=C(Nc1ccccc1O)c1ncn[nH]1 | 8.9% (inactive)

Compound | inhibition
Cc1cccc(NC(=O)c2cc3c(CO)cnc(C)c3oc2=Nc2ccc(Cl)cc2)c1 | -1% (inactive)
Cc1ccc(C2=CC(c3ccc(Br)cc3)n3ncnc3N2)cc1 (stereo not given) | 7% (inactive)
COc1ccc(C2CC(c3ccc(Cl)cc3Cl)Nc3nc(N)nn32)cc1OC (stereo not given) | 70.9% (active)
CC1CN(C(=O)COc2cccc3c2OC(C)(C)C3)CC(C)O1 (stereo not given) | 1.8% (inactive)
COc1ccc(C2NC(c3ccc(OC)c(OC)c3)C(C)C(=O)C2C)cc1OC (stereo not given) | 10% (inactive)
O=C(Cc1ccc(F)cc1)N1CCc2[nH]cnc2C1c1ccccn1 (stereo not given) | 81.1% (active)
CCN1CCN(c2ncc3c(n2)CCN(Cc2ccccc2Cl)C3)CC1 | 39% (inactive)
CCS(=O)(=O)NCC1CCC(C(=O)Nc2ccccc2C)CC1 (stereo not given) | -10.6% (inactive)
CCCOc1ccc(C2C3=C(CC(C)(C)CC3=O)Nc3ccc4ncccc4c32)cc1 (stereo not given) | 49% (inactive)
Cc1c(Cl)cccc1NC(=O)c1ccc(F)c(S(=O)(=O)N2CCCC2)c1 | 3% (inactive)
O=C(Nc1c(F)cccc1F)N1CCc2[nH]cnc2C1c1ccncc1 (stereo not given) | -5.1% (inactive)
CC(C)NC(=O)c1cn(-c2ccc(F)cc2)nn1 | 3.4% (inactive)
CCn1nnc2c(N3CCN(C(=O)Nc4ccccc4C(F)(F)F)CC3)ncnc21 | -3.4% (inactive)
Cc1ccc(C(=O)Nc2ccc(N(C)C)cc2)cc1C | 59.4% (active)
Cc1cc(Cl)ccc1OCC(=O)NCCc1nc2ccccc2[nH]1 | 19% (inactive)
Cc1ccc(S(=O)(=O)CCC(=O)Nc2c(F)cccc2F)cc1 | 0% (inactive)
COc1cc(CN2CCC(O)CC2)ccc1OCc1ccccc1 | -5.7% (inactive)
O=C(Nc1ccc(Cl)cc1)c1ccc2nc3ccccc3nc2c1 | 13.5% (inactive)
O=C(NCc1cccnc1)c1cc(-c2ccccn2)nc2ccccc12 | 34% (inactive)
O=C(OCc1cn([C@@H]2C[C@H](c3ccc(Cl)cc3)N(Cc3cccs3)C[C@H]2O)nn1)c1ccccc1 | 2.5% (inactive)
CSC1=N/C(=C\c2ccc3c(c2)OCO3)C(=O)S1 | -2% (inactive)
O=C(C1CCN(S(=O)(=O)c2ccc3[nH]c4c(c3c2)CCCCC4)CC1)N1CCCC1 | 56.3% (active)

Compound | inhibition
CCC(=O)NCc1csc(C2CCCN(C(=O)C(C)(C)C)C2)n1 (stereo not given) | 1.52% (inactive)
CCCN1CCn2cc(C(=O)N3CCN(c4ccccc4)CC3)nc2C1 | 63% (active)
O=[N+]([O-])c1cc(S(=O)(=O)CCCN2CCOCC2)ccc1F | 97% (active)
CC1(C)Cc2ccccc2-c2nc(NCCO)n(Cc3ccccc3)c(=O)c21 | 15% (inactive)
COc1ccc(C(=O)NC(C)c2ccccc2)cc1OC (stereo not given) | -4.5% (inactive)
CN(C)C(=O)c1cc2c(s1)CCC(C(=O)Nc1ccc(F)cc1F)C2 (stereo not given) | 3.95% (inactive)
O=C(NCc1nnc2n1CCCC2)c1ccc2c(c1)OCO2 | -5.87% (inactive)
CNC(=O)C1CCN(Cc2cc3ccccc3n2Cc2ccc(F)cc2)CC1 | 85.1% (active)
Cc1ccsc1C1C(C#N)=C(N)N(c2ccc(Br)cc2)C2=C1C(=O)CCC2 (stereo not given) | 22% (inactive)
Clc1ccc(C2=CC(c3ccccc3)n3ncnc3N2)cc1 (stereo not given) | 1% (inactive) and -2.22% (inactive)
O=C1CSC(c2ccccc2[N+](=O)[O-])N1c1ccc(Oc2ccccc2)cc1 (stereo not given) | 59% (active)
CCNC(=O)N(C)CC(=O)N1N=C(c2ccc(C)c(C)c2)CC1c1ccc(C)cc1 (stereo not given) | 73.4% (active)
CCNC(=O)c1cccc(N2CCNC(c3ccccc3)C2)n1 (stereo not given) | 2.6% (inactive)
Cn1nc(-c2nnc(-c3ccccc3Cl)o2)c2c1CCN(C(=O)CCc1ccccc1)C2 | 76.5% (active)
O=C(CSc1ncnc2c1[nH]c1ccccc12)N1CCc2ccccc2C1 | 0% (inactive)
O=C(Nc1cccs1)N1CCN(c2ccc(-c3ccco3)nn2)CC1 | 52% (active)
Cc1noc(C)c1S(=O)(=O)N1CCC(CC(=O)N2CCN(C(=O)C3CC3)CC2)CC1 | 5.24% (inactive)
COc1cccc(CC(=O)N2CCCC2c2cc(C)on2)c1 (stereo not given) | -5.74% (inactive)
CN(C)c1ccc(C(=O)NC2CCN(c3ccccc3)C2=O)cc1 (stereo not given) | -3.2% (inactive)
COC(=O)Oc1c([N+](=O)[O-])cc2oc(=O)sc2c1[N+](=O)[O-] | 53% (active)
Clc1ncnc2sc3c(c12)CCCCC3 | -7.58% (inactive)
CCN1CCCC1CNC(=O)c1ccc(Sc2ccc(C)cc2)c(NC(C)=O)c1 (stereo not given) | -3% (inactive)

Compound | inhibition
COc1cc(C(=O)N2CCC(CC(=O)NCc3ccccn3)CC2)cc(OC)c1OC | 19.9% (inactive)
CCCNC(=O)C1CN(C(=O)c2ccccc2F)CC1c1cccc(F)c1 (stereo not given) | -5.9% (inactive)
CCn1cc(-c2ccc(C)cc2)cc1C(=O)NCc1cccnc1 | 46.7% (inactive)
Cc1nc(-c2ccccc2)sc1C(=O)NCCOc1ccc(-c2cccs2)nn1 | 6% (inactive)
O=C(NC(n1cnc2c(Cl)ncnc21)C(Cl)(Cl)Cl)c1ccccc1 (stereo not given) | -3% (inactive)
Cc1nnc2cc(N3CCN(Cc4ccc(C(C)C)cc4)CC3)cnn12 | 63.7% (active)
CNCC(=O)N1N=C(c2cccn2C)CC1c1ccccc1 (stereo not given) | 8.9% (inactive)
COc1ccc(C(=O)Nc2ccc(-n3nncc3-c3ccccc3)cc2)c(OC)c1 | 31% (inactive)
CCCn1cnc2c1c(=O)n(CC)c(=O)n2-c1ccc(C)cc1 | 0.6% (inactive)
O=C(C1CC1)N1N=C(c2ccc(Br)cc2)CC1(O)C(F)(F)F (stereo not given) | -4% (inactive)
COc1ccc(/C=C/C(=O)Nc2c3c(nn2-c2ccccc2C)CSC3)cc1OC | 29% (inactive)
N#Cc1cccc(CN2CCC(=O)N([C@H](CO)c3ccccc3)CC2)c1 | 0.1% (inactive)
O=C(Nc1nnc(Cc2cccs2)o1)c1ccc(Cl)cc1Cl | 6% (inactive)
Cc1ccc(C(=O)NCC2CCCN(S(=O)(=O)c3ccc(F)cc3F)C2)cc1 (stereo not given) | -3.67% (inactive)
CCOc1ccccc1C1CC(c2ccc(Cl)cc2)Nc2nc(N)nn21 (stereo not given) | 54.2% (active)
O=C1NC(c2cccc([N+](=O)[O-])c2)C(=C(O)c2ccc(Br)cc2)C1=O (stereo not given) | 7.7% (inactive)
Cc1ccccc1NCc1cc(=O)oc2cc(O)c(O)cc12 | 29.6% (inactive)
O=C(O)C1C2CCC3C(CCC21)C3C(=O)O (stereo not given) | -1.3% (inactive)
CCOc1ccc(Br)c(/C=C2\C(=O)Nc3ccc(Br)cc32)c1 | 31% (inactive)
